# An excerpt weighted towards active compounds, which were near 18% of everything screened.
# DT40 TDP1 no CPT: qHTS for Inhibitors of human tyrosyl-DNA phosphodiesterase 1 (TDP1): qHTS in cells in absence of CPT; AID 686978, 2013; DT40 Tdp1-/- hTDP1 cells, no CPT, ATP luminescence, 48 h; Potency, µM (titrated, usually from 46.2 µM), for inactives: at the top dose activity change, negative = growth inhibition, usual class: inhibitors; 420,000 compounds, 15% hits; also: potency is read from the fitted curve at half-maximal effect; % is scaled to controls: 0 for no effect and ±100 for the full control effect; nearly all actives have a fitted effect of over 55% in size
#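 Chicken DT40 Tdp1-/- cells complemented with human TDP1, screened without camptothecin (DMSO vehicle only), 400 cells/well. Compounds pin-transferred, cells incubated at 37 °C for at least 48 hr. Growth read as ATP-dependent luminescence (CellTiter-Glo, 30 min at RT).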
# HepG2 tox: qHTS for Inhibitors of TGF-b: Cytotox Counterscreen; HepG2 CAGA-GFP viability, ATP luminescence, 18 h; Potency, µM (doses to about 46.1 µM), without a hit: at the top dose activity change, negative = cytotoxicity, hits mostly cytotoxic; 410,000 compounds, 0.76% hits; AID 588856, 2011; also: potency is read from the fitted curve at half-maximal effect
#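 CellTiter-Glo luminescence gave cytotoxicity after 18 hours at 37 degrees C. The cells were HepG2 CAGA-GFP in 1% FBS DMEM, stimulated with 500 pg/mL TGF-beta after compound addition. %Activity was normalised to no-cell wells (complete cell-killing) and DMSO (no toxicity), and curves were fitted and classified.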
# TGFb inhibitor: qHTS for Inhibitors of TGF-b. Potency, µM (series often up to 46.1 µM), for inactives: top-dose activity, negative = inhibition, actives largely listed as inhibitors. 410,000 compounds, 1.2% hits. AID 588855, 2011. HepG2 CAGA-GFP TGF-b/SMAD3 reporter, GFP fluorescence, 18 h; TGF-beta stimulated, 500 pg/mL final; also: potency is read from the fitted curve at half-maximal effect; % is scaled to controls: 0 for no effect and ±100 for the full control effect; nearly all actives have a fitted effect of over 65% in size
#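 Using HEPG2 CAGA-GFP reporter cells at 1000 cells/well, we pinned test compounds, stimulated with recombinant TGF-beta (500 pg/mL final) and measured total well GFP after 18 h.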
# DT40 TDP1 CPT: qHTS for Inhibitors of human tyrosyl-DNA phosphodiesterase 1 (TDP1): qHTS in cells in presence of CPT; chicken DT40 Tdp1-/-;hTDP1 cells + 20 nM CPT, ATP luminescence, 48 h; AID 686979, 2013; Potency, µM (top dose mostly 46.2 µM), without a hit: top-dose activity change, negative = growth inhibition, actives largely listed as inhibitors; 420,000 compounds, 12% hits; also: potency is read from the fitted curve at half-maximal effect; % is scaled to controls: 0 for no effect and ±100 for the full control effect; nearly all actives have a fitted effect of over 55% in size
#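 Chicken DT40 Tdp1-/- cells complemented with human TDP1, 400 cells/well, exposed to compounds plus 20 nM camptothecin for at least 48 h at 37 C; viability read as ATP content by CellTiter-Glo luminescence.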
# IL1B secr inh: qHTS for Inhibitors of Inflammasome Signaling: IL-1-beta AlphaLISA Primary Screen; THP-1 LPS/ATP IL-1B secretion, AlphaLISA, 16 h; hits give low values; activity change, % at 57.5 µM; 360,000 compounds, 4.7% hits; AID 743279, 2014; in the data active = activity change below about -50%; inconclusive = mostly about -30% to -49%; also: % is scaled to controls: 0 for no effect and ±100 for the full control effect
#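 THP-1 cells pretreated 1 hr with compounds (up to 57.5 uM final), then stimulated with LPS (250 ng/mL final) plus ATP (1.25 mM final); secreted IL-1B measured by AlphaLISA after 16 hr, decreased signal indicating inhibition.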
# TDP1 inh: qHTS Assay for Inhibitors of Tyrosyl-DNA Phosphodiesterase (TDP1). Tyrosyl-DNA phosphodiesterase 1 (Homo sapiens), Q9NUW8. recombinant TDP1, AlphaScreen DNA substrate cleavage. AID 485290, 2010. 350,000 compounds, 0.28% hits. Potency, µM (titrated, usually from 130 µM), without a hit: top-dose activity change, negative = inhibition, actives largely listed as inhibitors; also: potency is read from the fitted curve at half-maximal effect; % is scaled to controls: 0 for no effect and ±100 for the full control effect; nearly all actives have a fitted effect of over 40% in size
# Target sequence (Q9NUW8 whole entry, looked up): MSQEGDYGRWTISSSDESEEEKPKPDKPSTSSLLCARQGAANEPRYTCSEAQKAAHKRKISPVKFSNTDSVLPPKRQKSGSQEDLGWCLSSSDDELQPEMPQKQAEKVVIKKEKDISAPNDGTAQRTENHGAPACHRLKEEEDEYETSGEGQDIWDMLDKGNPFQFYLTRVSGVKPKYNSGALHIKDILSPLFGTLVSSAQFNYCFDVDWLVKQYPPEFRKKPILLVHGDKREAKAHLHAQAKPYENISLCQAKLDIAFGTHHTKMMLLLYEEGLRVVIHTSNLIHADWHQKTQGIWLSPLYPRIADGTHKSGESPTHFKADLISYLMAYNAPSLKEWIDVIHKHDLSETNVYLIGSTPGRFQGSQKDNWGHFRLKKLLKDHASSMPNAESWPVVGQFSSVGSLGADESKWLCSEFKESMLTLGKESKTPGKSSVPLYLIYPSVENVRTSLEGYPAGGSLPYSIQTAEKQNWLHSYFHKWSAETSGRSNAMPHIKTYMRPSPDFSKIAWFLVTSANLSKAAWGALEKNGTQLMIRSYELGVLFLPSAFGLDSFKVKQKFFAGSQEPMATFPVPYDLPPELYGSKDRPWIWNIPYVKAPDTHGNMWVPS
#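 E. coli-derived human Tdp1, 1 nM final. Cpd preinc 15 min RT; substrate 15 nM final, 5 min RT; AS bead mix 10 ug/ml final, 10 min RT. Signal loss = tyrosine-FITC cleavage. No-enzyme wells = max signal.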
# Starred values were filed as active, the others as inactive; ? = inconclusive; / = no result given; [ ] = another dose, or the depositor's remark. Unless noted, calls follow the shape of the dose curve; as a rule, active = well fitted curve in the direction sought with a large enough effect; inconclusive = small, poorly fitted or top-dose-only effect, or another doubt; inactive = no such curve, though single readings can be large; an effect the other way counts as inactive or inconclusive.
SMILES,DT40 TDP1 no CPT,HepG2 tox,TGFb inhibitor,DT40 TDP1 CPT,IL1B secr inh,TDP1 inh
COc1cc(OC)c(NC2(c3ccccc3)C(=O)c3ccccc3C2=O)cc1Cl,-6%,-26%,1%,3%,/,11%
COc1ccc2c(c1)c(C(C)=O)c(C)n2CCc1ccccc1,?,-5%,7%,?,-6,/
CN1CCN(c2ccc(C(=O)c3ccccc3)cc2[N+](=O)[O-])CC1,?,-3%,5%,0%,-53*,3%
CCn1c(=O)n(CC)c2cc(N3CCCCC3)c(NC(=O)Nc3ccccc3C(F)(F)F)cc21,10µM*,9%,?,12µM*,/,8%
COCCN(Cc1ccco1)C(=O)Cn1ncc2c(=O)oc3ccccc3c21,10%,1%,-2%,-1%,-4,5%
CCOCCCNCc1ccc(OC)c(OC)c1,4%,0%,-10%,-1%,1,-5%
O=C(OCc1cc(=O)n2c3c(sc2n1)CCCC3)c1cccc(NC(=O)c2ccccc2F)c1,?,-15%,?,?,/,1%
CC(C)(C)C1CCC2(CC1)C(C#N)=C(SCC(=O)NC1CCCCC1)NC(=O)C2C#N (stereo unspecified),16µM*,-31%,?,21µM*,-25,2%
CC(=O)Nc1ccc(N2C(=O)CC(Sc3nc4ccccc4s3)C2=O)cc1 (stereo unspecified),?,-9%,8%,?,21,5%
Cc1ccc(CNC(=O)CCCCCn2c(=O)[nH]c3ccccc3c2=O)cc1,0.82µM*,-2%,?,0.65µM*,/,1%
Cc1cccc(C)c1NC(=O)CNC(=O)c1ccc2nc[nH]c2c1,-19%,11%,11%,8%,24,-14%
Cc1cccc(/C=C/c2onc(C)c2S(=O)(=O)N2CCC(C(=O)N3CCC(C)CC3)CC2)c1,18µM*,3%,?,18µM*,-22,2%
CCOC(=O)c1c(N2C(=O)C3C4C=CC(O4)C3C2=O)sc2c1CCCC2 (stereo unspecified),16µM*,4%,5%,8.2µM*,-13,7%
COc1cc(NC(=O)c2noc(C)c2[N+](=O)[O-])c(OC)cc1Cl,6.5µM*,-1%,-8%,15µM*,-7,5%
COc1ccc(CCN(C(=O)C(F)(F)F)C(C(=O)NC2CCCCC2)c2ccc(C)s2)cc1OC (stereo unspecified),9.2µM*,-17%,-17%,12µM*,4,-3%
c1ccsc1,/,/,/,/,/,6%
CCOc1cc(-c2sc(Nc3ccc(CC)cc3)n[n+]2-c2ccccc2)ccc1OC,18µM*,-1%,-9%,16µM*,2,2%
CC1=C(C(N)=O)C(c2cccc(C)c2)n2nc(-c3cccc(C)c3)nc2N1 (stereo unspecified),?,-9%,-25%,?,/,/
C=CCN=c1scc(C)n1/N=C/c1ccc(O)c(O)c1,7.3µM*,7%,-21%,16µM*,44,6%
Cc1ccc(C)c(N2CCN(C(=O)c3c4c(nc5ccccc35)C(=O)N(C3CCCCC3)C4)CC2)c1,18µM*,-1%,-1%,16µM*,/,3%
CCOc1ccc(NC(=O)c2ccccc2SC)cc1,?,3%,7%,?,-20,/
O=c1[nH]c2cc3c(cc2cc1CN(Cc1nnnn1CC1CCCO1)C1CCCC1)OCO3 (stereo unspecified),13µM*,-52%,-6%,?,3,-6%
COc1cccc(NC(=O)Nc2nc(-c3ccc(OC)c(OC)c3)cs2)c1,7.3µM*,16µM*,11µM*,18µM*,-104*,0%
Cc1nc(-c2ccc(C)c(S(=O)(=O)N3CCC(C(=O)Nc4ccc(Cl)cc4)CC3)c2)no1,?,-12%,?,16µM*,/,3%
CCCc1c(-c2ccccc2)ncn1Cc1ccccc1OC,5.8µM*,/,/,7.3µM*,7,/
SMILES,DT40 TDP1 no CPT,HepG2 tox,TGFb inhibitor,DT40 TDP1 CPT,IL1B secr inh,TDP1 inh
Cc1ccc(N2CC(NC(=O)C(=O)c3c[nH]c4ccccc34)CC2=O)cc1C (stereo unspecified),-15%,0%,-1%,-8%,24,-4%[0.505 µM]
OC1CCCN(CC(O)c2ccccc2)C1 (stereo unspecified),-11%,19%,12%,-21%,-1,1%
Cc1ccccc1N1CCN(S(=O)(=O)c2nnc(NC(=O)c3ccco3)s2)CC1,11%,2%,-8%,-18%,24,4%
COc1ccc(NC(=O)CN(C)CC(=O)NCc2ccc(C)cc2)cc1,?,4%,5%,-8%,1,0%
COc1cc(CCNC(C)=O)c(C(=O)/C=C/c2cccc(OC)c2OC)cc1OC,-16%[9.04 µM],/,/,2%[9.04 µM],/,8%
Cc1ccc(Nc2c3c(nc4ccccc24)CCC3)cc1F,16µM*,-56%,?,21µM*,/,3%
Fc1ccc(-c2n[nH]c(=S)n2/N=C/c2c[nH]c3ccccc23)cc1,6.5µM*,3%,-14%,7.3µM*,5,-3%
CCOC(=O)C1CCN(S(=O)(=O)c2ccc3c(c2)CC(C)N3C(=O)C2CC2)CC1 (stereo unspecified),?,11%,2%,-30%,32,3%
C/C(=N\N(c1ccccc1)c1ccccc1)c1ccc(N)cc1,?,-77%,?,-21%,-5,/
CCOC(=O)C(=CNNc1ccccc1)C(=O)OCC,16µM*,6%,?,4.6µM*,-15,7%
Cc1sc(NC(=O)c2ccco2)nc1-c1ccc2c(c1)CC(C)N2C(=O)C1CC1 (stereo unspecified),3.5µM*,-44%,?,6.3µM*,-73*,4%
CCC[C@H]1COCCS(=O)(=O)N1Cc1cccc(F)c1,-23%,-18%,-6%,-6%,/,/
CC(=O)c1cccc(NC(=O)CN(c2ccc(C)cc2)S(=O)(=O)c2cccc3nonc23)c1,?,-22%,-21%,?,-8,3%
Cc1ccc(-c2nc3c(c(SCC(=O)N(C)c4ccccc4)n2)Cc2c(CO)cnc(C)c2O3)cc1,?,-7%,-10%,?,/,8%
COCCNC(=O)C1(C)CCCN(Cc2ccc(OCc3ccccc3)cc2)C1 (stereo unspecified),21µM*,-57%,?,26µM*,-23,/
COc1ccc(CNC(=O)c2cc(Nc3ccccc3C)nc3ccccc23)cc1,?,-13%,2%,?,/,-9%
Cc1cccc(-c2c3c(=O)n(C)c(=O)n(C)c3cn2C(C)C)c1,21µM*,-15%,19%,16µM*,-2,10%
